# High-throughput results deposited in PubChem BioAssay by several laboratories.
# Mtb betalactam: beta-lactam sensitization of Mtb H37Rv; M. tuberculosis H37Rv growth with meropenem, percent inhibition; inhibition, % at 25 µM; 0.27% of 330,000 active; AID 434955; call rule not given here;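 further: growth measured after seven days incubation then overnight dye step; 0% = bacteria only wells and 100% = bacteria with antibiotic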
# GDH-TPI counter: inhibits GDH-TPI coupling enzymes, artifact for Mtb FBA screen; inhibition, % at 4.8 µM; 1.2% of 360,000 active; GDH-TPI coupled enzyme counterscreen, NADH absorbance; AID 588335; in the data active means inhibition above about 30%;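 further: 0% = DMSO wells and 100% = wells lacking the enzyme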
# Mtb UGM inh: Mtb UDP-galactopyranose mutase inhibition. P9WIQ1. purified UGM, fluorescence polarization probe displacement. inhibition, % at 10 µM. 0.06% of 320,000 active. AID 504406; in the data active means inhibition above about 10%, passing the limit was not always enough
# Target sequence (P9WIQ1 whole entry, looked up): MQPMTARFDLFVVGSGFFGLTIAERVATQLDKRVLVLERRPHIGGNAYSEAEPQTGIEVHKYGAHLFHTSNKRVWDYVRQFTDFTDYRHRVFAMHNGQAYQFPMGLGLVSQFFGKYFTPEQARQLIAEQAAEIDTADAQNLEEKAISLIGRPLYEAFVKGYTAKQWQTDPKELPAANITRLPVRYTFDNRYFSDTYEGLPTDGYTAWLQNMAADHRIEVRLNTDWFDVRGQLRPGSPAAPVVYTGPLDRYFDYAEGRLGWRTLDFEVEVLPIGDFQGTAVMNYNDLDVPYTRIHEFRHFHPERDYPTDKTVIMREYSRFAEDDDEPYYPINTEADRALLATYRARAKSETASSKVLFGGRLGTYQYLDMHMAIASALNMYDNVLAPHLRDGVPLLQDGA
# Rv3671c inh: Rv3671c (M. tuberculosis) protease inhibition; 0.048% of 320,000 active; P9WHR9; inhibition, % at 5.96 µM; in the data active means inhibition above about 38%;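 further: extracellular domain of Rv3671c used as enzyme; 0% = enzyme with DMSO and 100% = no enzyme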
# FadD28 FP inh: M. tuberculosis FadD28 bisubstrate binding inhibition | FadD28 bisubstrate probe binding, fluorescence polarization | inhibition, % at 12.5 µM | 0.22% of 360,000 active; in the data active means inhibition above about 8.5%, passing the limit was not always enough
# FBA Mtb inh: Mtb fructose-bisphosphate aldolase inhibition; AID 588726; P9WQA3; purified M. tuberculosis FBA, fluorescence read-out; inhibition, % at 1 µM; 2.3% of 360,000 active; in the data active means inhibition above about 27%;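 further: 0% = vehicle and 100% = reference inhibitor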
# Numbers without * were called inactive; ? = inconclusive; nt = no result shown; + = active, no number. In the library only some 3.7% were active in any assay of this set; here they are far more common.
SMILES,Mtb betalactam,GDH-TPI counter,Mtb UGM inh,Rv3671c inh,FadD28 FP inh,FBA Mtb inh
Cc1cccc(-[n+]2c(C)cc(C)c3c(=O)[nH]c(=O)[nH]c32)c1,-7,33*,nt,6,-2,+
COCCCNC(=O)COc1ccc2oc3c(c2c1)CCCC3,-6,-11,0,2,-3,0
CC(/C=N/NC(=O)Cc1cccn1C)=C\c1ccco1,1,40*,2,-2,1,-2
CCOCCCNC(=O)/C(C#N)=C/c1ccc(-c2ccc(S(=O)(=O)N3CCOCC3)cc2)o1,9,23,2,-21,-4,0
O=C(c1coc(=O)c(Br)c1)N1CCC(C(O)(c2ccccc2)c2ccccc2)CC1,10,32*,3,8,-3,70*
O=c1[nH]cccc1-c1nc2ccccc2n1Cc1ccc(F)cc1,5,14,0,-4,-2,173*
N#Cc1c(-c2cccc(Br)c2)cc(-c2cccnc2)nc1N,5,16,4,-48,0,131*
CC(=O)c1ccc(-c2cccc3nccn23)cc1,nt,24,nt,nt,0,6
COCC(C)OC(=O)c1c(N)n(Cc2ccco2)c2nc3ccccc3nc12 (stereo not drawn),0,12,1,1,-4,130*
COc1ccc(C2CC(c3ccc(Cl)cc3)=NN2c2ccc(S(N)(=O)=O)cc2)cc1 (stereo not drawn),nt,6,nt,nt,-3,+
Cc1ccccc1-c1nc(P(=O)(c2ccccc2)c2ccccc2)c(N2CCOCC2)o1,-2,1,1,6,0,4
COCCN(CCOC)S(=O)(=O)c1ccc(Cl)nc1,-2,2,1,4,0,-1
COc1cccc(/C(O)=C2\C(=O)C(=O)N(c3ccccn3)C2c2cccc(OC)c2OC)c1 (stereo not drawn),7,41*,0,-1,1,-5
CCOC(=O)c1c(C)oc2c1c(CN1CCN(CCO)CC1)c(O)c1ccccc12,nt,4,nt,nt,-2,3
Cc1nc(N)c(C#N)c(-c2cccnc2)c1-c1ccccc1,?,9,2,-3,-1,4
COc1cc(/C=C2\SC(=O)N(Cc3ccc(Cl)cc3)C2=O)cc([N+](=O)[O-])c1O,nt,-4,nt,nt,24*,-3
CC(C)CCOC(=O)c1c(N)n(CC2CCCO2)c2nc3ccccc3nc12 (stereo not drawn),9,21,-1,-34,-2,149*
CCOCCCn1c(=NC(=O)c2cccnc2)c(C(=O)OCC)cc2c(=O)n3ccccc3nc21,-17,12,3,-1,-3,145*
COC(=O)Nc1nnc(-c2ccccc2Cl)s1,-17,2,-1,2,-4,48*
CC(=O)Nc1ccc(N=Nc2ccccc2)cc1,2,36*,-2,4,1,-4
Cc1ccc(-n2c(C)cc(C=C(C#N)C#N)c2C)cc1,-8,39*,1,6,1,-1
O=C(/C=C/c1ccccc1)NC(=S)NNC(=O)c1cnccn1,-3,41*,0,5,-1,5
CN(C)CCCN(C(=O)c1ccc2c(c1)CCCC2)c1nc2ccc(Cl)cc2s1,100,8,-2,2,-4,-1
COc1cc2cc(Oc3ccc4ccc(=O)oc4c3)c(=O)oc2cc1OC1OC(COC(=O)CC(C)(O)CC(=O)O)C(O)C(O)C1O (stereo not drawn),-5,32*,3,4,-6,26
O=C1Nc2ccc(S(=O)(=O)NCCC3=CCCCC3)c3cccc1c23,-4,-3,-1,-12,-5,13
SMILES,Mtb betalactam,GDH-TPI counter,Mtb UGM inh,Rv3671c inh,FadD28 FP inh,FBA Mtb inh
COc1ccc(N2CCN(c3ncnc4c3[nH]c3ccccc34)CC2)cc1,-8,3,0,1,-3,0
Cc1ccc(/C=N/NC(=O)c2cc(-c3ccccc3)nc3ccccc23)o1,7,22,-2,-3,-9,-1
COc1cc(/C=N/Nc2cc(C)nc(NS(=O)(=O)c3ccc(C)cc3)n2)ccc1O,nt,54*,nt,nt,1,-1
O=C(O)Cc1ccc(Nc2cnn(C34CC5CC(CC(CC(=O)O)(C5)C3)C4)c(=O)c2Cl)cc1,-13,51*,1,1,-1,0
CCNS(=O)(=O)c1ccc(NC(=S)N2CCc3ccccc32)cc1,-3,11,-5,nt,0,-1
c1ccc2sc(-c3ccc4c(c3)OCO4)nc2c1,-4,18,-2,-6,-3,130*
CCOC(=O)/C=c1\s/c(=C\c2c(OC)ccc3ccccc23)c(=O)n1CC(=O)NCC1CCCO1 (stereo not drawn),nt,38*,5,-28,-2,-3
CC1(C)CC(=O)C2=C(C1)c1c(ccc3ccccc13)NC2c1cc([N+](=O)[O-])cc([N+](=O)[O-])c1O (stereo not drawn),-2,9,2,10,32*,-12
O=C(Nc1nnc(SCc2ccc(F)cc2)s1)c1ccco1,-7,41*,0,-12,0,1
O=c1[nH]c2cc3c(cc2cc1C(c1nnnn1C1CCCCC1)N1CCSCC1)OCCO3 (stereo not drawn),-5,20,0,3,-1,28*
COc1ccc(/C=N/Nc2ccccn2)cc1OC,63,33*,0,11,-1,0
COc1cc(C(O)c2nc(-c3ccc(C)c(C)c3)cs2)ccc1F (stereo not drawn),nt,7,nt,nt,-5,-2
CN(C)/C=C1/C=C(c2ccccc2)OC1=O,20,33*,3,-2,-1,2
COc1ccc2nc(N3CCOCC3)cc(C)c2c1,8,15,0,1,-1,85*
CN(C)CCCNC(=O)C(=O)NCC(c1cccs1)S(=O)(=O)c1ccc(F)cc1 (stereo not drawn),-5,-1,-3,-8,2,3
O=C(COC(=O)c1cccc(-n2cnnn2)c1)c1ccc(F)c(F)c1,nt,1,nt,nt,-2,-2
COc1cccc(CNC(=O)CCNC(=O)c2ccccc2OC)c1,-15,3,-2,-9,-2,0
O=C(Nc1ccc(N2CCOCC2)cc1)c1cc(-c2ccncc2)nc2ccccc12,-3,12,-3,0,-3,1
CCC(C)c1ccc(O)c(NC(=S)NC(=O)c2cccs2)c1 (stereo not drawn),nt,1,nt,nt,-3,0
CC1CCN(C2(O)C(=O)Nc3ccc([N+](=O)[O-])cc32)CC1 (stereo not drawn),-9,32*,0,-4,-1,0
CN(C(=O)c1cccc(NC(=O)Cc2ccc(NC(=O)C3CCCN(C(=O)C4CCCC4)C3)cc2)c1)C1CCCCC1 (stereo not drawn),nt,0,nt,nt,0,4
C/C(=N\NC(=O)c1cccc(C)c1)c1ccc(N2CCOCC2)cc1,23,34*,-1,-3,-1,4
CC(=O)Nc1ccc(NC(=O)C(C)OC(=O)[C@@H]2CCCN2C(=O)c2cccs2)cc1 (stereo partly drawn),0,-2,-1,-9,-2,-2
COc1ccc2c(c1OC)c(=O)n1c3ccc(OC(C)C(=O)NCCCN4CCOCC4)cc3c3ccnc2c31 (stereo not drawn),-6,3,-2,-12,-5,153*
COc1ccc(C(=O)N2CCCC(C)(C(=O)NS(=O)(=O)C3CC3)C2)c(OC)c1 (stereo not drawn),nt,2,nt,nt,-3,-4
C/C(=N\NC(=O)C1CC1)c1ccc(OC(F)F)cc1,2,1,-4,-2,-3,0
Cc1noc(C)c1S(=O)(=O)N1CCCC(C(=O)Nc2ccc(Cl)cn2)C1 (stereo not drawn),-10,2,0,8,-2,75*
